Reference: PubChem BioAssay (NCI)
This is part of a sample that, as a whole, favours compounds with a hit. Of some 83,000 tested, about 20% had one in any assay.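 Results are percent growth after 48 hours of single-concentration exposure. 100 means growth as in untreated cells, lower positive values show inhibition; negative values down to -100 show cell death.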 Unmarked numbers belong to inactive results. Activity calls are given as the source filed them. How the source made its calls: active means growth percent below 10; inactive means the rest.

Tests used:
Experiment in all cases: NCI-60 one-dose screen, 48 h (100 = growth as untreated, 0 = no growth, -100 = all killed)
Settings in all cases: 10 µM unless noted
[1] = tested on: T-47D breast
[2] = tested on: BT-549 breast
[3] = tested on: MDA-MB-435 melanoma
[4] = tested on: SW-620 colon
[5] = tested on: MCF7 breast
[6] = tested on: HCT-116 colon
[7] = tested on: HCC-2998 colon
[8] = tested on: KM12 colon

Structure (SMILES) | growth [1] | growth [2] [%] | growth [3] [%] | growth [4] [%] | growth [5] | growth [6] [%] | growth [7] [%] | growth [8] [%]
O=S(=O)(c1ccc(N/N=C\c2ccccc2Cl)cc1)c1ccc(N/N=C/c2ccccc2Cl)cc1 | 76.3% | 78.6 | 86.9 | 87.6 | 68% | 80.8 | 103 | 69.9
Clc1ccc2nc(-c3ccc(-c4ccc(/C=N/NC5=NCCN5)cc4)s3)cn2c1 | 92.6% | 91.6 | 101 | 29.7 | 79.4% | 86.8 | 109 | 103
Cc1cccc([N+](=O)[O-])c1I | 104% | 110 | 103 | 108 | 114% | 112 | 101 | 112
O=C(O)c1cc([N+](=O)[O-])ccc1Br | 101% | 91.5 | 98.5 | 104 | 95.8% | 99.5 | 104 | 101
Cc1ccc(-n2nc3n(/c2=N\C(=O)NS(=O)(=O)c2ccc(C)cc2)CCN3C2=NCCN2)cc1 | 78.3% | 84.4 | 97.3 | 104 | 94.6% | 87.3 | 97.3 | 105
O=C1/C(=C/c2ccc(OCc3ccccc3)cc2)Oc2cc(OCCN3CCCCC3)ccc21 | 63.4% | 85.3 | 54.7 | 71.1 | 65.2% | 52.3 | 90.5 | 82.3
CC(C)[N+](C)(C)CC(O)COc1cccc2ccccc12 (stereo not given) | 102% | 112 | 118 | 99.7 | 102% | 113 | 101 | 96.1
Clc1ccc(N2CCN(CCCN3CCN(c4cccc(Cl)c4)CC3)CC2)cc1 | 40.2% | 29.4 | 62.4 | 66.5 | 44.6% | 36.6 | 66.8 | 59.5
O=[N+]([O-])c1ccc(O)c(-c2nc3ccccc3s2)c1 | 49.7% | 60.7 | 71.4 | 87.8 | 81% | 73 | 89.7 | 77.2
CC(C)(C)c1cc(C(=O)N2CCC(C(=O)NCCN)CC2)cc(C(C)(C)C)c1 | 78.8% | 95.4 | 98 | 103 | 92% | 99.4 | 106 | 105
Nc1nnc(CSc2nnc3n(Cc4ccccc4)c(=O)c4c5c(sc4n23)CCCC5)s1 | 74% | 117 | 106 | 110 | -30.9% (active) | 89.5 | 105 | 121
COC(=O)c1cc2c(=O)[nH]cc3c2c(n1)CCC3 | 91.9% | 108 | 119 | 103 | 94.1% | 106 | 88.4 | 106
Nc1cc(C(=O)O)[nH]c(=S)n1 | 105% | 69.1 | 98 | 101 | 96.2% | 100 | 95.3 | 98.9
Cc1cnc(N)nc1OCCNC(=O)c1cccc(-c2ccc(S(=O)(=O)Nc3ccc4c(c3)N(C(=O)C3CC3)CCC4)cc2)c1 | 36.9% | 66.2 | 78.8 | 99.1 | 77.2% | 76.3 | 77.4 | 75.2
CC1=CC[C@@H]2C(C)(C)C(=O)CC[C@@]2(C)[C@@H]1COc1ccc2ccc(=O)oc2c1 | 6.17% (active) | 55.9 | 80.5 | 101 | 87.8% | 79.5 | 83.6 | 63
